# Measured values reported in PubChem BioAssay (NCI).
# This is part of a sample that, as a whole, favours compounds with a hit. Of some 83,000 tested, about 20% had one in any assay.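 The endpoint reported here, percent growth, reads 100 for growth as untreated, 0 for no net growth and -100 for all cells dead.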 Unmarked numbers belong to inactive results. Calls of active or inactive are those of the source. Rule for the calls: active = growth percent below 10; inactive = the rest.
# Assays:
# Test in all cases: NCI-60 one-dose screen, 48 h (100 = growth as untreated, 0 = no growth, -100 = all killed)
# Conditions in all cases: 10 µM unless noted
# NCI-H23 lung = tested on: NCI-H23 lung
# NCI-H226 lung = tested on: NCI-H226 lung
# NCI-H322M lung = tested on: NCI-H322M lung
# HOP-62 NSCLC = tested on: HOP-62 NSCLC
# NCI-H460 lung = tested on: NCI-H460 lung
# HOP-92 NSCLC = tested on: HOP-92 NSCLC
# NCI-H522 lung = tested on: NCI-H522 lung
# A549/ATCC NSCLC = tested on: A549/ATCC NSCLC
# 786-0 renal = tested on: 786-0 renal
# COLO 205 colon = tested on: COLO 205 colon
# DU-145 prostate = tested on: DU-145 prostate
# K-562 leukemia = tested on: K-562 leukemia
# MALME-3M melanoma = tested on: MALME-3M melanoma
# MDA-MB-231 breast = tested on: MDA-MB-231 breast
# RXF 393 renal = tested on: RXF 393 renal
# SF-268 CNS = tested on: SF-268 CNS
# SF-295 CNS = tested on: SF-295 CNS
# SF-539 CNS = tested on: SF-539 CNS
# UACC-257 melanoma = tested on: UACC-257 melanoma
# M14 melanoma = tested on: M14 melanoma
Compound,growth (NCI-H23 lung),growth (NCI-H226 lung),growth (NCI-H322M lung),growth (HOP-62 NSCLC),growth (NCI-H460 lung),growth (HOP-92 NSCLC),growth (NCI-H522 lung),growth (A549/ATCC NSCLC),growth (786-0 renal),growth (COLO 205 colon),growth (DU-145 prostate),growth (K-562 leukemia),growth (MALME-3M melanoma),growth (MDA-MB-231 breast),growth (RXF 393 renal),growth (SF-268 CNS),growth (SF-295 CNS),growth (SF-539 CNS),growth (UACC-257 melanoma),growth (M14 melanoma)
C#CCOc1cccc(Nc2ncnc3c2ncn3C2CCN(C(=O)CCl)C2)c1 (stereo not given),-23.1% (active),1.03% (active),87.2%,1.84% (active),24.7%,-84.5% (active),-61.3% (active),54.6%,-72.4% (active),-72.5% (active),-95.4% (active),0.116% (active),-84% (active),-61.2% (active),-79.4% (active),-31.6% (active),53.4%,-68.5% (active),13.1%,-48.6% (active)
COc1ccccc1S(=O)(=O)Nc1ccc2c3c(cc(CCC(=O)NCCCCNc4cccc5c4C(=O)N(C4CCC(=O)NC4=O)C5=O)cc13)C(=O)N2C (stereo not given),70.3%,-0.85% (active),-3.45% (active),2.74% (active),97.8%,-10.7% (active),26.2%,56.1%,20.4%,2.62% (active),75.9%,17.4%,-29% (active),-33.3% (active),-14.4% (active),11.9%,47.6%,31.3%,71.7%,36%
C#CCOc1cccc(Nc2ncnc3cc(NC(=O)CCl)ccc23)c1,-65% (active),-26.7% (active),-13.9% (active),-61.6% (active),-55.3% (active),-76.9% (active),-76.1% (active),-59.4% (active),-69.1% (active),-79.9% (active),-77.1% (active),-43% (active),-73.4% (active),-78.9% (active),-75.6% (active),-55.8% (active),-92.8% (active),-80.4% (active),-43.3% (active),-56.1% (active)
Cn1c2ccccc2c2c3c(c4c5cc(Br)ccc5n(C)c4c21)C(=O)N(O)C3=O,2.91% (active),14.8%,31.8%,0.364% (active),4.42% (active),40.8%,25.4%,40.3%,14.6%,23.2%,-50.7% (active),10.4%,42.4%,-32% (active),-24.8% (active),-0.663% (active),25.9%,-27.7% (active),48.6%,-5.5% (active)
COc1ccc(-c2cc(C(=O)N3N=C(c4ccc(N)cc4)CC3c3ccc(Cl)cc3)c3cc(OC)ccc3n2)cc1 (stereo not given),67.6%,89.1%,90.9%,66.6%,105%,59.2%,44.9%,86.5%,19.2%,96.3%,83.7%,14.6%,62.1%,85%,78.9%,68.4%,66.7%,15.4%,77.2%,5.95% (active)
Cc1cc(=O)n(C(=S)Nc2ccc(Cl)cc2)c2cc(O)ccc12,85.6%,80.5%,97.7%,84.1%,110%,84.6%,94.9%,106%,109%,103%,109%,113%,91.5%,92.4%,99.7%,102%,99.8%,101%,110%,108%
N#Cc1c(-c2ccc(Br)cc2)nc2c(N=Nc3ccc(S(N)(=O)=O)cc3)c(N)nn2c1N,63.7%,66.2%,74.7%,52.2%,37.1%,31.5%,38.6%,68.4%,69.9%,25.5%,33.2%,36.3%,57.7%,41.2%,42.2%,55.9%,61.9%,38.6%,82.6%,41.4%
Nc1nc(N(Cc2ccccc2)c2ccccc2)c2cn[nH]c2n1,81.7%,98.3%,94.2%,70%,75.8%,62.1%,90.1%,71.4%,72.3%,58.8%,88.2%,23.9%,62.8%,62.1%,67.6%,73.8%,51.5%,68.8%,99.7%,33.5%
N=C(N)c1ccc(OCCSCCOc2ccc(C(=N)N)cc2)cc1,36.2%,58.8%,78.3%,72.5%,27.1%,79.2%,48.5%,57.4%,80.2%,79.5%,71.7%,54.3%,52.2%,82.1%,105%,74.2%,-33.5% (active),76.5%,76.2%,75.3%
C=C1C(=O)O[C@H]2[C@H]1CC/C(COC(=O)NCc1ccc(Cn3c(=O)sn(-c4ccccc4)c3=O)cc1)=C\CC[C@@]1(C)O[C@@H]21,91.7%,55.1%,92.7%,126%,81.3%,10.3%,-70.6% (active),114%,39.7%,3.5% (active),23.3%,1.19% (active),-9.16% (active),47.2%,6.99% (active),46.6%,108%,29%,68.3%,14.4%
COc1ccc(N/N=C/c2cn(-c3ccc(C(=O)O)cc3)nc2-c2cc3ccccc3oc2=O)cc1,86.7%,75.3%,85.2%,84%,47.4%,86.6%,52.3%,57.1%,59%,84.3%,84.2%,11.3%,109%,77.9%,111%,68.5%,22.5%,50%,88.9%,42.3%
N#Cc1ccc(O)c(C2=NCC(c3ccc(-c4ccccc4)cc3)O2)c1 (stereo not given),27.8%,29.8%,33%,2.79% (active),1.31% (active),35%,-8.42% (active),2.62% (active),20.1%,1.08% (active),30.5%,7.82% (active),17.4%,25%,42.2%,19.7%,19.4%,-9.06% (active),13.2%,-16.6% (active)
COc1ccc2c(c1)CC[C@@H]1[C@@H]2CC[C@]2(C)c3c(cc(C#N)c4c3sc3ccccc34)C[C@@H]12,99.4%,99.2%,108%,99.5%,115%,62.4%,96.5%,106%,111%,110%,121%,88.5%,108%,107%,106%,100%,103%,105%,99.9%,161%
Cc1c2ncccc2nc2[nH]c3ccc(OCCN(C)C)cc3c12,28.1%,32.7%,13.2%,29.3%,5.49% (active),30.3%,22.9%,5.31% (active),25.2%,19.1%,22.2%,17%,29.3%,30.3%,35.3%,30.8%,32%,38.5%,46.1%,19.4%
